Results filed as inconclusive are left out. Calls of active or inactive are those of the source. Rule for the calls, unless noted: active = hit-call score of the fitted dose curve at least 0.9, where 1 is the maximum; inconclusive = response in the unintended direction; inactive = score below 0.9.

This note sets out measurements from PubChem BioAssay (EPA / NIEHS).

Assay [1] can be described thus: ATG_M_32_XSP2: Attagene TRANS-FACTORIAL Multi-Species (XSP2) HepG2 Assay for M19 Transcription Factor (Internal Marker) (AID 2283826). Put shortly:
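Total RNA is taken from compound-treated HepG2 cells after 24 h and reverse-transcribed; reporter cDNA is PCR-amplified, end-labelled with 6-FAM, digested with HpaI for 2h at 37 C and sized by capillary electrophoresis. Activity is fitted in the positive direction against DMSO.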

Assay [2] can be described thus: UKN5_HCS_SBAD2_cell_viability: Viability Assessment in the University of Konstanz (UKN) Leist Lab Neurite Outgrowth Assay in human iPSC-derived immature Dorsal Root Ganglia Neurons (UKN5) (AID 2284056; active = hit-call score of the fitted dose curve at least 0.9, where 1 is the maximum; inactive = score below 0.9). The procedure, abridged:
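iPSC-derived immature peripheral neurons (SBAD2) seeded on Matrigel with CHIR99021, SU5402 and DAPT, dosed 1 h later for 24 h. Viability from Hoechst H-33342 and calcein-AM live staining, high-content imaging; bidirectional fit versus DMSO.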

A short description of assay [3]: UKN5_HCS_SBAD2_neurite_outgrowth: University of Konstanz (UKN) Leist Lab Neurite Outgrowth Assay in human iPSC-derived immature Dorsal Root Ganglia Neurons (UKN5) (AID 2284070; active = hit-call score of the fitted dose curve at least 0.9, where 1 is the maximum; inactive = score below 0.9). The settings on record: actives raise or lower the signal. Put shortly:
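Cryopreserved SBAD2 peripheral neurons were seeded at 100.000 cells/cm2 in N2-S/KSR medium containing CHIR99021, SU5402 and DAPT, then exposed to compounds for 24 h. Neurite area from calcein-AM high-content imaging was fitted bidirectionally against DMSO.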

A short description of assay [4]: UKN4_HCS_LUHMES_neurite_outgrowth: University of Konstanz (UKN) Leist Lab Neurite Outgrowth Assay in human LUHMES cells (UKN4) (AID 2284206; active = hit-call score of the fitted dose curve at least 0.9, where 1 is the maximum; inactive = score below 0.9). The settings on record: actives raise or lower the signal. The procedure, abridged: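 Read-out: calcein-AM neurite area by high-content fluorescence imaging, with Hoechst H-33342 viability counterstain, after 24 h chemical exposure of day-2 differentiated LUHMES cells. Activity fitted bidirectionally against DMSO baseline.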

Assay [5] in a line: CCTE_Mundy_HCI_Cortical_Synap_Neur_Matur_BPCount: CCTE's Synaptogenesis and Neurite Maturation Assay in rat cortical cells for Branch Point Count, Mundy Lab (AID 2284211; active = hit-call score of the fitted dose curve at least 0.9, where 1 is the maximum; inactive = score below 0.9). Put shortly:
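In this multiplexed morphology assay, cortical cells from rat receive chemicals at DIV 7 and are fixed at DIV 12, then immunostained and imaged; branch points are counted, with DMSO as baseline.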

Assay [6] is described as follows: CCTE_Mundy_HCI_Cortical_NOG_NeuriteCount: CCTE's Neurite Outgrowth Assay in rat cortical cells for Neurite Count, Mundy Lab (AID 2284212; active = hit-call score of the fitted dose curve at least 0.9, where 1 is the maximum; inactive = score below 0.9;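 note: cells fixed about two days after chemical exposure began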). Put shortly: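 Rat cortical primary cells; compound added 2 h post-plating, 1/10 dilution of working solution. Anti-betaIII-tubulin/AF488 ICC; ArrayScan neurite count vs DMSO.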
Assay [7] is described as follows: CCTE_Mundy_HCI_Cortical_Synap_Neur_Matur_NeuriteCount: CCTE's Synaptogenesis and Neurite Maturation Assay in rat cortical cells for Neurite Count, Mundy Lab (AID 2284222; active = hit-call score of the fitted dose curve at least 0.9, where 1 is the maximum; inactive = score below 0.9;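 for outcome: exposure from day 7 to day 12 in vitro with readout at day 12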). The procedure, abridged:
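Primary rat cortical cells were plated, treated with AraC at DIV 5, then exposed to chemicals from DIV 7 through DIV 12. After fixation and immunostaining for MAP2 and synaptophysin, imaging quantified neurites, with DMSO as the negative control.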

Assay [8] in a line: CCTE_Mundy_HCI_hNP1_Pro_ResponderAvgInten: CCTE's Proliferation Assay in human neuroprogenitor cells, Mundy Lab (AID 2284224). The procedure, abridged: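 Proliferation was scored as BrdU labelling intensity in human neural progenitors derived from WA09 embryonic cells, measured 26.25 hours after chemical dosing. Activity was fitted relative to DMSO.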
A short description of assay [9]: UKN4_HCS_LUHMES_cell_viability: Viability Assessment in the University of Konstanz (UKN) Leist Lab Neurite Outgrowth Assay in human LUHMES cells (UKN4) (AID 2284232; active = hit-call score of the fitted dose curve at least 0.9, where 1 is the maximum; inactive = score below 0.9). The procedure, abridged:
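Day-2 differentiated LUHMES, 30000 cells/well, dosed ~30 min–2 h post-seeding; 24 h treatment incl. staining; Hoechst H-33342 + calcein-AM at 23.5 h; HCS imaging; DMSO-normalized, bidirectional fit.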

Assay [10] in a line: CCTE_Mundy_HCI_hNP1_Casp3_7: CCTE's Caspase-Glo 3/7 Assay in human neuroprogenitor cells for Apoptosis, Mundy Lab (AID 2284240; active = hit-call score of the fitted dose curve at least 0.9, where 1 is the maximum; inactive = score below 0.9). The procedure, abridged: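 Apoptosis is scored by activated caspase-3/7 luminescence in WA09-derived neural progenitor cells, measured 26.5 h after chemical dosing. Values represent gain of signal relative to DMSO vehicle.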
Assay [11] can be described thus: CCTE_Mundy_HCI_hNP1_CellTiter: CCTE's Cell Titer-Glo 2 Assay in human neuroprogenitor cells for Viability, Mundy Lab (AID 2284241). Put shortly: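 Human neural progenitor cells (hNP1, WA09-derived) were plated on poly-L-ornithine/laminin and grown 40 to 44 hours at 37 °C, 5% CO2 before chemical addition. Twenty-four hours later, ATP was measured by CellTiter-Glo luminescence; loss of signal versus DMSO indicates reduced viability.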
On the technique in general: In ATP-based viability assays light output follows the ATP content of the culture.

The nature of assay [12]: CCTE_Mundy_HCI_Cortical_Synap_Neur_Matur_NeuronCount: CCTE's Synaptogenesis and Neurite Maturation Assay in rat cortical cells for Neuron Count, Mundy Lab (AID 2284242).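 For AC50: neuron number from Hoechst nuclei and MAP2 staining by high-content imaging; hits reduce neuron count versus DMSO baseline.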 The procedure, abridged: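 Rat cortical cultures; AraC DIV 5; chemical dosing + media change DIV 7 to DIV 12 (288.33 h readout). Fix, Hoechst, anti-MAP2/anti-synaptophysin immunostain; HCI neuron count vs DMSO baseline.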

The nature of assay [13]: IUF_NPC4_neurite_area_120hr: Leibniz Research Institute for Environmental Medicine (IUF) 120-hour Neuronal Morphology Assay for Neurite Area (NPC4) (AID 2284305). The procedure, abridged:
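Neurite area (pixels, nuclei excluded) of TUBB3-positive neurons from hNPC spheres differentiating 5 days under continuous exposure at 37 C, 5% CO2. High-content imaging; loss of signal versus DMSO control across 7 concentrations.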

Assay [14] can be described thus: CCTE_Harrill_HTTr_CellCount_MCF7: CCTE's Cell Proliferation Assessment for the High-Throughput Transcriptomics (HTTr) Platform, Harrill Lab (AID 2284012).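 Note: count of Hoechst-stained nuclei per well by high-content imaging in MCF-7 cells; cells exposed to compound for six hours; intended direction is loss of nuclei count meaning fewer cells.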 The procedure, abridged: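 Readout: Hoechst nuclear count by high-content imaging. MCF-7, 8-point dilution series, 6 h exposure. Bidirectional fit vs DMSO baseline.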
Assay [15] in a line: IUF_NPC1_cytotoxicity_72hr: Cytotoxicity Assessment at 72 hours in the Leibniz Research Institute for Environmental Medicine (IUF) Neural Progenitor Cell Proliferation Assay (NPC1) (AID 2284332).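 Note: rising LDH signal means more cytotoxicity.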 The procedure, abridged:
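LDH in supernatant, resazurin→resorufin fluorescence (RFU), 72 h exposure, no re-dosing. Cells: primary hNPC spheres, one per well, EGF+FGF medium, 37C/5% CO2, pH 7.2-7.6. Fit: positive direction vs baseline and dynamic range.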

Assay [16] is described as follows: CCTE_Mundy_HCI_Cortical_NOG_NeuronCount: CCTE's Neurite Outgrowth Assay in rat cortical cells for Neuron Count, Mundy Lab (AID 2284236).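 Note: neurons counted by imaging betaIII-tubulin and Hoechst stained cortical cells; cells exposed to compound for about 48 hours before fixation.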 The procedure, abridged: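 Read-out: neuron number by high-content imaging of betaIII-tubulin (Alexa Fluor-488) and Hoechst-labelled rat primary cortical cells.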
Assay [17] can be described thus: CCTE_Mundy_HCI_iCellGluta_NOG_NeuriteLength: CCTE's Neurite Outgrowth Assay in iCellGluta cells for Neurite Length, Mundy Lab (AID 2284318). The procedure, abridged:
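Automated high-content imaging of betaIII-tubulin (Alexa Fluor-488) and Hoechst-stained cells gave neurite length, normalized to the DMSO baseline.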

A short description of assay [18]: CCTE_Mundy_HCI_iCellGluta_NOG_NeuronCount: CCTE's Neurite Outgrowth Assay in iCellGluta cells for Neuron Count, Mundy Lab (AID 2284340).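 Note: cells fixed about 48 h after compound addition.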 The procedure, abridged:
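Neuron count read by automated high-content imaging of Hoechst 33342 and betaIII-tubulin/Alexa Fluor-488 labelling in human iPSC glutamatergic neurons. Activity fitted relative to DMSO.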

Assay [19] can be described thus: CCTE_Mundy_HCI_iCellGluta_NOG_NeuriteCount: CCTE's Neurite Outgrowth Assay in iCellGluta cells for Neurite Count, Mundy Lab (AID 2284342).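 Note: chemical exposure about 48 hours starting 2 hours after plating.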
Assay [20] in a line: IUF_NPC5_oligodendrocyte_differentiation_120hr: Leibniz Research Institute for Environmental Medicine (IUF) 120-hour Oligodendrocyte Differentiation Assay (NPC5) (AID 2284304).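 Note: primary human fetal neural progenitor spheres plated to migrate and differentiate; share of O4-positive cells among Hoechst nuclei found by CNN image analysis.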 The procedure, abridged: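 Human primary NPC neurospheres migrating and differentiating on laminin for 120 h under continuous compound exposure (serial dilution, solvent control). Endpoint: percent O4+ oligodendrocytes among Hoechst nuclei, detected by CNN image analysis, with DMSO as negative control.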

As for `CCCCCCCCCCCCN`, the call in [1] was inactive.
Still for that read-out and setting: to `CC(C)(c1cc(Br)c(O)c(Br)c1)c1cc(Br)c(O)c(Br)c1` belongs “inactive”; to `c1ccc(B(c2ccccc2)c2ccccc2)cc1`, “inactive”; to `N#Cc1ccc(C2CCCc3cncn32)cc1` (stereo not drawn), “inactive”.
One may read the AC50 as the concentration giving half of the maximal activity seen. Regarding `C[n+]1ccc(-c2cc[n+](C)cc2)cc1`, the call in [2], in assay [9], in assay [10], in [11] and in assay [13] was inactive. For the same molecule, the half-maximal activity concentration (AC50) was 202 µM (active) in assay [3]; 189 µM (active) in assay [4]; 0.947 µM (active) in [5]; 29.6 µM (active) in assay [6]; 1.21 µM (active) in assay [7]; 85.1 µM (active) in [8]. In addition, the AC50 in assay [12] was 0.763 µM (active).
Turning to `O=C(Oc1ccccc1)c1ccc(O)cc1`, the molecule was classed as inactive in [1].
As to `CCCCCCCCCCCCc1ccc(O)cc1`, the call in [1] was inactive.
Still for that read-out and setting: to `CCN(Cc1c(F)cccc1Cl)c1c([N+](=O)[O-])cc(C(F)(F)F)cc1[N+](=O)[O-]` belongs “inactive”; to `CCCCC(CC)COC(=O)c1ccc(O)cc1` (stereo not drawn), “inactive”.
For `O=c1[nH]c2c(c(=O)n1C1CCCCC1)CCC2`, the outcome in [14] was inactive.
On the same count and under the same terms, to `Clc1c(Cl)c(Cl)c2c(c1Cl)Oc1c(Cl)c(Cl)c(Cl)c(Cl)c1O2` belongs “inactive”.
As to `C(=C(c1ccccc1)c1ccccc1)c1ccccc1`, the outcome in assay [1] was inactive.
`O=S1OC[C@@H]2[C@H](CO1)[C@]1(Cl)C(Cl)=C(Cl)[C@]2(Cl)C1(Cl)Cl` (stereo partly drawn): in assay [14], the call was inactive.
Turning to `CC(C)(C)NC(=O)[C@H]1CC[C@H]2[C@@H]3CC[C@H]4NC(=O)C=C[C@]4(C)[C@H]3CC[C@]12C`, the molecule was called inactive in assay [1].
In the case of `Oc1ccc2cc(SSc3ccc4cc(O)ccc4c3)ccc2c1`, the molecule was called inactive in assay [1].
Consider `Cc1oc(-c2ccccc2)nc1CCOc1ccc(C[C@H](Nc2ccccc2C(=O)c2ccccc2)C(=O)O)cc1`, for which the call in assay [1] was inactive.
On the same count and under the same terms, the value for `Oc1ccccc1Cc1ccccc1O` was “inactive”.
For `CCCOC(=O)c1ccc(O)cc1`, the molecule was classed as inactive in [1].
In the case of `COP(=S)(OC)SCC(=O)N(C)C=O`, the outcome in assay [14] was inactive.
With `O=C(c1ccc(O)cc1)c1ccc(O)cc1O`, the call in [1] was inactive.
With `O=C(O)CCCOC(=O)c1ccccc1C(=O)O`, the call in assay [14] was inactive.
For the molecule `CP(=O)(O)CCC(N)C(=O)O` (stereo not drawn), the outcome in assay [2], in assay [3], in assay [4], in [9], in assay [13] and in assay [15] was inactive.
For `CC(=O)[O-].[Tl+]`, the AC50 is 9.92 µM (active) in [5]; 59.5 µM (active) in assay [6]; 25.3 µM (active) in [7]; 50 µM (active) in assay [16]; 15.4 µM (active) in assay [12]; 30.9 µM (active) in assay [13]. In addition, the AC50 in assay [17] is 2.79 µM (active); in assay [18], 31.3 µM (active); in assay [19] it was 2.26 µM (active). Moreover, the molecule was called inactive in assay [8], in assay [10] and in assay [15].
Turning to `C#CCN(C)[C@H](C)Cc1ccccc1`, the outcome in assay [5], in assay [6], in assay [7], in assay [10], in [11] and in [12] was inactive. The call in assay [17], in assay [18] and in [19] was inactive.
For the molecule `CCOP(=O)(Oc1cnc(C(C)(C)C)nc1)OC(C)C` (stereo not drawn), the outcome in [5], in [6], in [7], in [8], in [16] and in [10] was inactive. For the same molecule, the molecule was classed as inactive in assay [11], in [12], in [20], in [13], in assay [15] and in assay [18]. Also, the molecule was called inactive in [19]. In [17], the AC50 was 28.8 µM (active).
